Inconclusive results are not listed. Entries that show only a call come without a potency. Active and inactive are the calls of the source. Unless noted, calls follow the shape of the full dose curve.
Tested on: not listed separately
Experiment: qHTS for Inhibitors of the Functional Ribonucleoprotein Complex (vRNP) of Lymphocytic Choriomeningitis Arenaviruses (LCMV): Viability assay - alamar blue signal for LCMV Primary Screen (AID 1347085; calls by dose curve; tested in HEK293 reporter line; also: nearly all actives have a fitted effect of over 80% in size)
Conditions: alamar blue viability counter-screen, LCMV vRNP screen cells; series mostly up to 57.5 µM

SMILES	Potency	activity change, negative = lower viability
COC(/C=C(\C)CCC=C(C)C)OC	inactive	–
O=C(C=CC=Cc1ccc2c(c1)OCO2)N1CCCCC1	inactive	–
CC/C=C\C[C@H](O)/C=C/C=C\C/C=C\C/C=C\CCCC(=O)O	–	7.46% [at 0.757 µM] (inactive)
CN=CNc1ccc(C)cc1C	inactive	–
CC1C2CC(CC2C2CCCC(O)C2)C1(C)C (stereo not given)	inactive	–
C=CCCCCCCCCCCCC(O)CC(O)COC(C)=O (stereo not given)	inactive	–
O=C(CCCO)CCCCCCCCC[C@H]1N[C@H](CO)[C@@H](O)[C@@H]1O	inactive	–
SC1CCCC1	inactive	–
CN1CCC[C@H]1CCO[C@](C)(c1ccccc1)c1ccc(Cl)cc1	inactive	–
CCNC(=O)CCCC=CC[C@@H]1[C@H](C=CC(O)CCc2ccccc2)[C@@H](O)C[C@@H]1O (stereo not given in full)	inactive	–
C[C@@H]1C[C@@H]2OC(=O)[C@]3(C)[C@H]2[C@@H](OC3(C)O)[C@]2(C)C(=O)C=C[C@H]12 (stereo not given in full)	inactive	–
CC1(C)C=C2[C@H]3CC[C@@H]4[C@@]5(C)CCC(=O)C(C)(C)[C@@H]5CC[C@@]4(C)[C@]3(C)CC[C@@]2(C(=O)O)CC1	inactive	–
C=C1C(=O)OC2C=C(C)CCC=C(C)CCC12 (stereo not given)	inactive	–
CC(C)(O[C@@H]1O[C@H](CO)[C@@H](O)[C@H](O)[C@H]1O)[C@H]1Cc2cc3ccc(=O)oc3cc2O1	inactive	–
COc1cc2c(cc1OC)C(C(=O)c1ccc(OC)c(OC)c1O)=NCC2	inactive	–
O=C(O)CCC/C=C\C/C=C\C=C\[C@@H](O)C/C=C\CCCCCO	–	9.51% [at 0.757 µM] (inactive)
CCC(C)(O)C(=O)N[C@H]1CCCN1C(=O)/C=C/c1ccccc1 (stereo not given in full)	inactive	–
COc1cc(C(=O)O)cc(OC)c1OC	inactive	–
N#CC(=C(N)Sc1ccc(N)cc1)c1ccccc1C(F)(F)F	inactive	–
NC1=NCCCC1	inactive	–

SMILES	Potency	activity change, negative = lower viability
COc1c(C(O)CC(C)C)ccc2c1C(=O)OCc1cc(C)cc(O)c1O2 (stereo not given)	inactive	–
COc1cc2cc(Oc3ccc4ccc(=O)oc4c3)c(=O)oc2cc1OC1OC(COC(=O)CC(C)(O)CC(=O)O)C(O)C(O)C1O (stereo not given)	inactive	–
COc1cc2c(cc1O)[C@@H]1Cc3cc(OC)c(OC)cc3C(C2)N1C	inactive	–
CC[C@H](C)C(=O)N[C@H]1CCCN1C(=O)/C=C/c1ccccc1	inactive	–
O=C(/C=C/c1ccccc1)OCCc1ccccc1	inactive	–
C=C(C)[C@@H]1CC[C@]2(C(=O)O)CC[C@]3(C)C(CCC4[C@@]5(C)CC[C@H](O)C(C)(C)C5CC[C@]43C)C12 (stereo not given in full)	inactive	–
CON(C)C(=O)N1N=C(c2cc(F)ccc2F)S[C@]1(CCCN)c1ccccc1	inactive	–
C=C[C@@]1(C)CCC(/C(C)=C/C=C/C(C)(C)O)C[C@@H]1C(=C)C (stereo not given in full)	inactive	–
OCCNC1CCCc2c1[nH]c1ccc(-c3ccccc3)cc21 (stereo not given)	inactive	–
CC[C@@H](O)C[C@H]1CCC[C@@]2(C[C@@H]3OC(=O)/C=C/[C@@](C)(O)[C@@H](O)[C@H](C)[C@@H](O)[C@H](OC4CCC(N(C)C)C(C)O4)[C@@H](O)[C@](C)(O)CCCCC/C=C/[C@@H]4CC(C)(C)O[C@@]4(O)C[C@H](O2)[C@H]3C)O1 (stereo not given in full)	inactive	–
CC(=O)OC[C@]1(OC(C)=O)C[C@@]23CC[C@H]4[C@@](C)(CCC[C@@]4(C)C(=O)O)[C@@H]2CC[C@@H]1C3	inactive	–
COc1cc2nc3occc3c(OC)c2cc1OC	inactive	–
O=c1[nH]c(=O)n([C@H]2C[C@@H](O)[C@@H](CO)O2)cc1I	inactive	–
CC(=O)O[C@@H]1CC2C(C)(C)C(=O)C=C[C@]2(C)C2CC[C@]3(C)C(=CC[C@H]3C3CO[C@@H](C(C)(C)O)[C@H](O)C3)[C@@]21C (stereo not given in full)	inactive	–
Cc1cc(O)cc(O[C@H]2OC(CO)[C@H](O)[C@@H](O)[C@H]2O)c1 (stereo not given in full)	inactive	–
C/C=C/C=C/CO	inactive	–
Cn1c2c(c(=O)c3ccccc31)C[C@@H](O)C(C)(C)O2	inactive	–
COc1c2c(nc3occc13)C(CCC(C)(C)O)(OC)C(O)CC2 (stereo not given)	inactive	–
CCCCCC/C=C/C=O	inactive	–
COc1cc(CCC(C)=O)ccc1O	inactive	–

Target: Nucleoprotein (Lymphocytic choriomeningitis virus (strain Armstrong)) (UniProt P09992)
Experiment: qHTS for Inhibitors of the Functional Ribonucleoprotein Complex (vRNP) of Lymphocytic Choriomeningitis Arenaviruses (LCMV): LCMV Primary Screen - GLuc reporter signal (AID 1347086); also: nearly all actives have a fitted effect of over 70% in size
Conditions: LCMV minigenome vRNP cell assay, Gaussia luciferase reporter; series mostly up to 57.5 µM

Chain of Nucleoprotein (Lymphocytic choriomeningitis virus (strain Armstrong)) (P09992 whole entry, looked up): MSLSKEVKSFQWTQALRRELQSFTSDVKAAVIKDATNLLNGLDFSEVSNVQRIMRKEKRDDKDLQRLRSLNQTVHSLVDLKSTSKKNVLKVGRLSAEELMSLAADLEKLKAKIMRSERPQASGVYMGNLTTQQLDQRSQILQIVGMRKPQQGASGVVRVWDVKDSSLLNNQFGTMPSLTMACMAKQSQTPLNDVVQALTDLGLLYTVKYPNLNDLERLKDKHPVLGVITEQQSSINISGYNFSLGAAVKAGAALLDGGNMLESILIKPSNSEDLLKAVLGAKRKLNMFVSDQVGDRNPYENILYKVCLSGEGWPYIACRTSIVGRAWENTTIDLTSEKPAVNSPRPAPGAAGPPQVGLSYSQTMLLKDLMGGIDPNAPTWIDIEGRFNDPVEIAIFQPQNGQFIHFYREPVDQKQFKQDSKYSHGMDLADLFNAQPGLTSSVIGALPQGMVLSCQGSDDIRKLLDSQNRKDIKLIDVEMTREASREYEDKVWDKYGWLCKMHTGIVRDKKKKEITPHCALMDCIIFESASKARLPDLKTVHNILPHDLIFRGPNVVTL

SMILES	Potency	activity change, negative = inhibition
COC(/C=C(\C)CCC=C(C)C)OC	inactive	–
O=C(C=CC=Cc1ccc2c(c1)OCO2)N1CCCCC1	inactive	–
CC/C=C\C[C@H](O)/C=C/C=C\C/C=C\C/C=C\CCCC(=O)O	–	12.1% [at 0.757 µM] (inactive)
CN=CNc1ccc(C)cc1C	inactive	–
CC1C2CC(CC2C2CCCC(O)C2)C1(C)C (stereo not given)	inactive	–
C=CCCCCCCCCCCCC(O)CC(O)COC(C)=O (stereo not given)	inactive	–
O=C(CCCO)CCCCCCCCC[C@H]1N[C@H](CO)[C@@H](O)[C@@H]1O	inactive	–
SC1CCCC1	inactive	–
CN1CCC[C@H]1CCO[C@](C)(c1ccccc1)c1ccc(Cl)cc1	inactive	–
CCNC(=O)CCCC=CC[C@@H]1[C@H](C=CC(O)CCc2ccccc2)[C@@H](O)C[C@@H]1O (stereo not given in full)	inactive	–
C[C@@H]1C[C@@H]2OC(=O)[C@]3(C)[C@H]2[C@@H](OC3(C)O)[C@]2(C)C(=O)C=C[C@H]12 (stereo not given in full)	inactive	–
CC1(C)C=C2[C@H]3CC[C@@H]4[C@@]5(C)CCC(=O)C(C)(C)[C@@H]5CC[C@@]4(C)[C@]3(C)CC[C@@]2(C(=O)O)CC1	inactive	–
C=C1C(=O)OC2C=C(C)CCC=C(C)CCC12 (stereo not given)	inactive	–
CC(C)(O[C@@H]1O[C@H](CO)[C@@H](O)[C@H](O)[C@H]1O)[C@H]1Cc2cc3ccc(=O)oc3cc2O1	inactive	–
COc1cc2c(cc1OC)C(C(=O)c1ccc(OC)c(OC)c1O)=NCC2	inactive	–
O=C(O)CCC/C=C\C/C=C\C=C\[C@@H](O)C/C=C\CCCCCO	–	12.9% [at 0.757 µM] (inactive)
CCC(C)(O)C(=O)N[C@H]1CCCN1C(=O)/C=C/c1ccccc1 (stereo not given in full)	inactive	–
COc1cc(C(=O)O)cc(OC)c1OC	inactive	–
N#CC(=C(N)Sc1ccc(N)cc1)c1ccccc1C(F)(F)F	inactive	–
NC1=NCCCC1	inactive	–

SMILES	Potency	activity change, negative = inhibition
COc1c(C(O)CC(C)C)ccc2c1C(=O)OCc1cc(C)cc(O)c1O2 (stereo not given)	inactive	–
COc1cc2cc(Oc3ccc4ccc(=O)oc4c3)c(=O)oc2cc1OC1OC(COC(=O)CC(C)(O)CC(=O)O)C(O)C(O)C1O (stereo not given)	inactive	–
COc1cc2c(cc1O)[C@@H]1Cc3cc(OC)c(OC)cc3C(C2)N1C	inactive	–
CC[C@H](C)C(=O)N[C@H]1CCCN1C(=O)/C=C/c1ccccc1	inactive	–
O=C(/C=C/c1ccccc1)OCCc1ccccc1	inactive	–
C=C(C)[C@@H]1CC[C@]2(C(=O)O)CC[C@]3(C)C(CCC4[C@@]5(C)CC[C@H](O)C(C)(C)C5CC[C@]43C)C12 (stereo not given in full)	inactive	–
CON(C)C(=O)N1N=C(c2cc(F)ccc2F)S[C@]1(CCCN)c1ccccc1	inactive	–
C=C[C@@]1(C)CCC(/C(C)=C/C=C/C(C)(C)O)C[C@@H]1C(=C)C (stereo not given in full)	inactive	–
OCCNC1CCCc2c1[nH]c1ccc(-c3ccccc3)cc21 (stereo not given)	inactive	–
CC[C@@H](O)C[C@H]1CCC[C@@]2(C[C@@H]3OC(=O)/C=C/[C@@](C)(O)[C@@H](O)[C@H](C)[C@@H](O)[C@H](OC4CCC(N(C)C)C(C)O4)[C@@H](O)[C@](C)(O)CCCCC/C=C/[C@@H]4CC(C)(C)O[C@@]4(O)C[C@H](O2)[C@H]3C)O1 (stereo not given in full)	inactive	–
CC(=O)OC[C@]1(OC(C)=O)C[C@@]23CC[C@H]4[C@@](C)(CCC[C@@]4(C)C(=O)O)[C@@H]2CC[C@@H]1C3	inactive	–
COc1cc2nc3occc3c(OC)c2cc1OC	inactive	–
O=c1[nH]c(=O)n([C@H]2C[C@@H](O)[C@@H](CO)O2)cc1I	inactive	–
CC(=O)O[C@@H]1CC2C(C)(C)C(=O)C=C[C@]2(C)C2CC[C@]3(C)C(=CC[C@H]3C3CO[C@@H](C(C)(C)O)[C@H](O)C3)[C@@]21C (stereo not given in full)	inactive	–
Cc1cc(O)cc(O[C@H]2OC(CO)[C@H](O)[C@@H](O)[C@H]2O)c1 (stereo not given in full)	inactive	–
C/C=C/C=C/CO	inactive	–
Cn1c2c(c(=O)c3ccccc31)C[C@@H](O)C(C)(C)O2	inactive	–
COc1c2c(nc3occc13)C(CCC(C)(C)O)(OC)C(O)CC2 (stereo not given)	inactive	–
CCCCCC/C=C/C=O	inactive	–
COc1cc(CCC(C)=O)ccc1O	inactive	–

Reference: PubChem BioAssay (NCATS)
